In PubChem BioAssay (NCI) one finds growth data, which are given here for 16 molecules.

Among the test systems are NCI-H23 lung; NCI-H322M lung; HOP-62 NSCLC; NCI-H460 lung; HOP-92 NSCLC; NCI-H522 lung; A549/ATCC NSCLC; 786-0 renal; COLO 205 colon; NCI-H226 lung.
Assay in all cases: NCI-60 one-dose screen, 48 h (100 = growth as untreated, 0 = no growth, -100 = all killed)
Holding throughout (conditions): 10 µM unless noted

“And” between values parts separate entries of the source, which are not always exact repeats. Equal values may be shown once. About 83,000 compounds went through this panel and 20% of them were active in at least one assay; those are over-represented in the sample as a whole.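 Assay: single dose, 48 h. Readout: percent growth (0 = no net growth; negative = cell death). Active: <10.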 Values without a mark were called inactive. The source made the active and inactive calls.

Take `CC1=C(C)C(=O)O[C@@H]([C@](C)(O)[C@]2(O)CC[C@@]3(O)[C@@H]4C[C@H]5O[C@]56CC=CC(=O)[C@]6(C)[C@H]4CC[C@]23C)C1`: the growth with NCI-H23 lung is -22% (active); in the assay on NCI-H322M lung, -15.5% (active); with HOP-62 NSCLC, 2.69% (active); in the assay with NCI-H460 lung it was 5.64% (active); with HOP-92 NSCLC, 15.7%; with NCI-H522 lung it was -59.5% (active). Further, the figures for the growth in the assay on A549/ATCC NSCLC, in the assay with 786-0 renal and in the assay with COLO 205 colon were 7.89% (active), -30.7% (active) and -83.1% (active), respectively.
Regarding `COc1c(O)cc2c(c1OC)-c1ccc(SC)c(=O)cc1C(NC(C)=O)CC2` (stereo unspecified), the growth was 21.4% in the assay on NCI-H23 lung; 41.1% in the assay with NCI-H322M lung; 22.2% with HOP-62 NSCLC; 3% (active) in the assay on NCI-H460 lung; -46.8% (active) with NCI-H522 lung; 46.4% in the assay with A549/ATCC NSCLC. Moreover, the growth with 786-0 renal was 19.1%; in the assay on COLO 205 colon it was -44.6% (active).
`C[C@]12CC[C@H](O)C[C@@H]1CC[C@@H]1[C@@H]2CC[C@]2(C)OC(=O)CC[C@@H]12`: the growth was 108% in the assay with NCI-H23 lung; 87.2% in the assay on NCI-H322M lung; 109% in the assay with NCI-H460 lung; 91.1% with HOP-92 NSCLC; 72.8% with A549/ATCC NSCLC; 88.7% with 786-0 renal. In addition, the growth with COLO 205 colon is 72.5%.
Turning to `CC1(C)CN=C(NN=C(/C=C/c2ccc(C(F)(F)F)cc2)/C=C/c2ccc(C(F)(F)F)cc2)NC1`, the growth was -43% (active) in the assay on NCI-H23 lung; 31.4% in the assay on NCI-H322M lung; -85.5% (active) in the assay with HOP-62 NSCLC; -54% (active) with NCI-H460 lung; -76.6% (active) with NCI-H522 lung; -90.2% (active) with 786-0 renal. Besides, in the assay on COLO 205 colon, the growth was -91.6% (active).
For `Cc1c2ccncc2c(C)c2c1[nH]c1ccccc12`, the growth in the assay with NCI-H23 lung was -79.5% (active); in the assay with NCI-H322M lung it was -83.3% (active); in the assay on NCI-H460 lung, -69.2% (active); in the assay with NCI-H522 lung, -50.6% (active); in the assay on A549/ATCC NSCLC, -65.4% (active); with 786-0 renal, -95.9% (active). In the assay with COLO 205 colon, the growth is -87.1% (active).
`C[C@]12CCc3sc(Nc4ccc(F)cc4)nc3C1=CC[C@@H]1[C@@H]2CC[C@]2(C)C(=O)CC[C@@H]12`: the growth is 72.8% in the assay on NCI-H23 lung; 82.1% in the assay with NCI-H322M lung; 82% in the assay with HOP-62 NSCLC; 69.9% with NCI-H460 lung; 96.8% with HOP-92 NSCLC; 62% in the assay on NCI-H522 lung. The growth in the assay on A549/ATCC NSCLC is 79.5%; with 786-0 renal it was 5.28% (active); in the assay with COLO 205 colon, 86%.
In the case of `CC(=O)C(N)Cc1ccccc1` (stereo unspecified), the growth is 98.3% in the assay with NCI-H23 lung; 106% in the assay with NCI-H322M lung; 85.1% in the assay on HOP-62 NSCLC; 86.3% in the assay on HOP-92 NSCLC; 91.7% in the assay with NCI-H522 lung; 67.9% in the assay on A549/ATCC NSCLC. Besides, the growth with 786-0 renal was 96.5%; with COLO 205 colon, 97.8%.
For `CC1(C)N=C(N)N=C(N)N1c1ccc(CCC(=O)Nc2ccc(S(=O)(=O)F)cc2)cc1`, the growth in the assay with NCI-H226 lung was 65.3%; with HOP-62 NSCLC, 47.1%; in the assay on NCI-H460 lung, 14.5%; in the assay on HOP-92 NSCLC, 70.8%; with NCI-H522 lung it was 23.6%; with A549/ATCC NSCLC, 18.9%. In addition, the growth with 786-0 renal was 21.3%; in the assay with COLO 205 colon, 28.8%.
Consider `CCC(Br)(CC)C(=O)NC(N)=O`, for which the growth in the assay on NCI-H23 lung was 108%; in the assay with NCI-H322M lung it was 106%; in the assay on NCI-H460 lung it was 103%; in the assay on HOP-92 NSCLC, 103%; in the assay with A549/ATCC NSCLC it was 104%; with 786-0 renal, 107%. Also, in the assay with COLO 205 colon, the growth is 108%.
`N#CC(NC(=O)CCl)=C(Cl)Cl`: the growth is 28.5% in the assay on NCI-H23 lung; 78.6% in the assay with NCI-H322M lung; 50.7% in the assay on NCI-H460 lung; -71.5% (active) in the assay with HOP-92 NSCLC; -84.4% (active) with NCI-H522 lung; 66.8% with A549/ATCC NSCLC. The figures for the growth with 786-0 renal and with COLO 205 colon were -72.2% (active) and -90.4% (active), respectively.
With `O=C1NC(=O)C(=C/C=C/c2ccccc2)C(=O)N1`, the growth in the assay with NCI-H23 lung was -49% (active); in the assay on NCI-H322M lung it was 97%; with HOP-62 NSCLC, 48.2%; with NCI-H460 lung, 33.1%; in the assay with HOP-92 NSCLC it was 92.8%; with A549/ATCC NSCLC, 80.2%. For the same molecule, the figures for the growth with 786-0 renal and in the assay with COLO 205 colon were -25.4% (active) and -47.1% (active), respectively.
Turning to `CN1CCC2(CC1)C(C#N)C(=O)NC(=O)C2C#N` (stereo unspecified), the growth in the assay with NCI-H226 lung is 96.1%; with NCI-H460 lung, 106%; in the assay with HOP-92 NSCLC, 109%; in the assay with NCI-H522 lung, 110%; in the assay on A549/ATCC NSCLC it was 95.9%; in the assay with 786-0 renal, 104%. The growth with COLO 205 colon was 109%.
In the case of `COC(=O)C1=CCCN(C)C1`, the growth with NCI-H23 lung was 104% and 101%; with NCI-H322M lung, 96.2% and 82.7%; with HOP-62 NSCLC, 109%; in the assay with NCI-H460 lung, 110% and 106%; with HOP-92 NSCLC, 76.9%; in the assay on NCI-H522 lung, 96.8% and 73.1%. The growth is 101% in the assay on A549/ATCC NSCLC; 100% and 101% in the assay with 786-0 renal; 114% and 121% with COLO 205 colon.
As to `CCCC1CCCCC12C(=O)NC(=O)NC2=O` (stereo unspecified), the growth in the assay on NCI-H23 lung is 97.2% and 101%; with NCI-H322M lung, 105% and 94.3%; in the assay on NCI-H460 lung, 101% and 109%; in the assay with HOP-92 NSCLC it was 103%; in the assay with NCI-H522 lung, 95.5% and 89.7%; with A549/ATCC NSCLC, 104% and 98.2%. For the same molecule, the growth was 102% and 96.6% in the assay on 786-0 renal; 104% and 110% in the assay with COLO 205 colon.
Regarding `Cn1cc(C(=O)C[n+]2ccccc2)c2ccccc21`, the growth is 91.7% in the assay with NCI-H23 lung; 104% with NCI-H322M lung; 107% with NCI-H460 lung; 92.1% with HOP-92 NSCLC; 96.9% in the assay with NCI-H522 lung; 102% with A549/ATCC NSCLC. The growth with 786-0 renal was 97.4%; with COLO 205 colon it was 101%.
Regarding `O=P1(N(CCCl)CCCl)NCCCO1` (stereo unspecified), the growth was 112% in the assay with NCI-H23 lung; 104% in the assay with NCI-H322M lung; 105% in the assay on HOP-62 NSCLC; 104% with NCI-H460 lung; 131% in the assay on HOP-92 NSCLC; 109% in the assay on NCI-H522 lung. The growth in the assay with 786-0 renal is 104%; in the assay with COLO 205 colon it was 116%.
